Common to all, as to assay: NCI-60 one-dose screen, 48 h (100 = growth as untreated, 0 = no growth, -100 = all killed)
Details in all cases: 10 µM unless noted

Test [1] has as its system NCI-H23 lung.
The test system of test [2] is NCI-H226 lung.
The subject of test [3] is NCI-H322M lung.
Test [4] deals with HOP-62 NSCLC.
The subject of test [5] is NCI-H460 lung.
Test [6] concerns HOP-92 NSCLC.
For test [7], the system named is NCI-H522 lung.
Test [8] has as its system A549/ATCC NSCLC.
Test [9] has as its system 786-0 renal.
Test [10] has as its system COLO 205 colon.

SMILES strings stand for the structures. This is part of a sample that, as a whole, favours compounds with a hit. Of some 83,000 tested, about 20% had one in any assay.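 Single-dose data. Exposure time 48 hours. Values below 10 considered active.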 Values without a mark were called inactive. Activity calls are given as the source filed them.

`CN(C)c1ccc2nc3ccc(=[N+](C)C)cc-3oc2c1`: the growth in [1] is 9.83% (active); in test [2] it was 33.2%; in test [3] it was 9.08% (active); in [4], 7.12% (active); in test [5], 35.3%; in [6] it was 55.9%. The growth was -37.4% (active) in test [7], 30.7% in test [8], 66.1% in test [9] and -10.3% (active) in test [10].
In the case of `CCNC(=O)Oc1ccc[nH]c1=O`, the growth in [1] is 105%; in test [2], 115%; in test [3], 102%; in test [4] it was 102%; in test [5], 102%; in test [6], 94%. In addition, the growth in [7] was 88.4%; in test [8], 91.8%; in test [9], 100%; in test [10], 117%.
`CCCc1cccc(CCC)c1NC(=O)Nc1cc(Cl)cc(Cl)c1`: the growth in [1] is 101%; in [2], 98.1%; in [3], 96.8%; in [4] it was 104%; in [5], 118%; in [6] it was 98.8%. Further, the growth in test [7] was 85.7%; in [8], 93.8%; in test [9] it was 93.9%; in test [10] it was 120%.
For `Cc1ccc(C2CCCCC2)cc1Br`, the growth in test [1] is 105%; in test [2], 97.7%; in [3], 99.2%; in [4], 91.3%; in test [5] it was 108%; in [6], 95%. Moreover, the growth in test [7] was 91.3%; in test [8] it was 89.4%; in test [9] it was 96.4%; in test [10], 101%.
Regarding `O=S(=O)(O)c1ccc(O)c(C2CCCCC2)c1`, the growth was 112% in [1]; 98.4% in [2]; 103% in test [3]; 87.4% in [4]; 108% in test [5]; 93.2% in [6]. In addition, the growth in [7] is 98.5%; in test [8], 96.6%; in [9], 91.1%; in test [10], 105%.
Turning to `CCCCOC(=O)c1ccc(NC(=O)CCl)cc1`, the growth is 10.4% in test [1]; 71% in test [2]; 93.7% in test [3]; 102% in test [4]; 35.8% in test [5]; 27% in test [6]. The growth in [7] was -77.7% (active); in [8] it was 69.4%; in [9] it was 70.2%; in test [10], 68.8%.
On to `O=c1cc(Cl)nc2ccccn12`, for which the growth is 98.8% in test [1]; 106% in test [2]; 107% in [3]; 103% in test [4]; 106% in test [5]; 94% in test [6]. The growth in test [7] is 99.7%; in [8], 107%; in [9], 108%; in test [10] it was 127%.
As to `CCCCCCCCNC(=O)C(C)C`, the growth was 94.6% in test [1]; 96.4% in test [2]; 107% in test [3]; 104% in [4]; 98.3% in test [5]; 90% in test [6]. In addition, the growth in test [7] is 92.5%; in test [8], 102%; in test [9], 107%; in test [10], 108%.
`CC1=CC(=Nc2ccc(N(C)C)cc2)C=C(C)C1=O`: the growth in [1] is 66.2%; in test [2], 83.5%; in [3] it was 95.8%; in [4], 86%; in test [5], 102%; in [6], 48.6%. In addition, the growth in test [7] is 94.4%; in test [8] it was 77.9%; in [9], 95%; in test [10], -14.5% (active).
Consider `OCCOc1ccc(-c2cc(-c3ccccn3)nc(-c3ccccn3)c2)cc1`, for which the growth in test [1] was 18.5%; in test [2], 0.498% (active); in test [3] it was 9.08% (active); in [4], 4.56% (active); in [5] it was 0.477% (active); in test [6] it was -1.12% (active). Besides, the growth was -18.8% (active) in test [7], 4.79% (active) in [8], 1.56% (active) in [9] and 0.364% (active) in test [10].
Regarding `CCOc1ccc(C(=O)O)cc1`, the growth was 97.6% in test [1]; 91.9% in test [2]; 108% in test [3]; 105% in test [4]; 103% in [5]; 90.4% in [6]. The growth in [7] was 101%; in [8], 108%; in test [9], 101%; in [10], 105%.
Consider `CC1(C)CC(=O)C=C(N)C1`, for which the growth in [1] was 88.1%; in [2] it was 103%; in test [3], 106%; in test [4], 103%; in [5] it was 121%; in [6] it was 109%. The growth in [7] is 89.6%; in [8], 94.8%; in test [9] it was 106%; in test [10], 134%.
For `CCC(/C=C\C(C)=O)CC`, the growth is 101% in test [1]; 107% in test [2]; 99% in test [3]; 94.9% in test [4]; 100% in test [5]; 102% in test [6]. The growth was 106% in test [7], 104% in test [8], 101% in test [9] and 107% in test [10].
As to `Cc1ccnc(Nc2nc3ccccc3[nH]2)n1`, the growth is 104% in test [1]; 108% in test [2]; 103% in [3]; 97.4% in test [4]; 100% in test [5]; 99.5% in test [6]. Also, the growth was 103% in [7], 108% in test [8], 94% in [9] and 113% in test [10].
Regarding `S=C(NCc1ccccc1)N1CCC(CCCC2CCN(C(=S)NCc3ccccc3)CC2)CC1`, the growth in test [1] was 90%; in [2], 91.4%; in test [3], 118%; in test [4], 97.2%; in test [5], 106%; in test [6] it was 77.5%. The growth in test [7] is 80.2%; in test [8], 95.5%; in test [9], 101%; in test [10], 110%.
Take `Cc1ccc(C)c(CN(C)C)c1O`: the growth in [1] is 102%; in test [2], 97.6%; in test [3] it was 108%; in test [4] it was 97.4%; in test [5], 102%; in [6], 88.1%. The growth was 111% in test [7], 106% in test [8], 107% in test [9] and 113% in test [10].

The values are drawn from PubChem BioAssay (NCI).
